# In all, about 400,000 compounds went through this assay and about 2,100 (0.53%) were called active. Not shown: some 14% with an inconclusive outcome. The rule behind the calls is not given here. What follows is part of a selection rich in actives, with near analogues and random picks from the rest.
# Molecular target: Ataxin-2 (Homo sapiens) (UniProt Q99700)
# Assay: qHTS for Inhibitors of ATXN expression.
# Assay type: functional
# Chain of Ataxin-2 (Homo sapiens) (Q99700 whole entry): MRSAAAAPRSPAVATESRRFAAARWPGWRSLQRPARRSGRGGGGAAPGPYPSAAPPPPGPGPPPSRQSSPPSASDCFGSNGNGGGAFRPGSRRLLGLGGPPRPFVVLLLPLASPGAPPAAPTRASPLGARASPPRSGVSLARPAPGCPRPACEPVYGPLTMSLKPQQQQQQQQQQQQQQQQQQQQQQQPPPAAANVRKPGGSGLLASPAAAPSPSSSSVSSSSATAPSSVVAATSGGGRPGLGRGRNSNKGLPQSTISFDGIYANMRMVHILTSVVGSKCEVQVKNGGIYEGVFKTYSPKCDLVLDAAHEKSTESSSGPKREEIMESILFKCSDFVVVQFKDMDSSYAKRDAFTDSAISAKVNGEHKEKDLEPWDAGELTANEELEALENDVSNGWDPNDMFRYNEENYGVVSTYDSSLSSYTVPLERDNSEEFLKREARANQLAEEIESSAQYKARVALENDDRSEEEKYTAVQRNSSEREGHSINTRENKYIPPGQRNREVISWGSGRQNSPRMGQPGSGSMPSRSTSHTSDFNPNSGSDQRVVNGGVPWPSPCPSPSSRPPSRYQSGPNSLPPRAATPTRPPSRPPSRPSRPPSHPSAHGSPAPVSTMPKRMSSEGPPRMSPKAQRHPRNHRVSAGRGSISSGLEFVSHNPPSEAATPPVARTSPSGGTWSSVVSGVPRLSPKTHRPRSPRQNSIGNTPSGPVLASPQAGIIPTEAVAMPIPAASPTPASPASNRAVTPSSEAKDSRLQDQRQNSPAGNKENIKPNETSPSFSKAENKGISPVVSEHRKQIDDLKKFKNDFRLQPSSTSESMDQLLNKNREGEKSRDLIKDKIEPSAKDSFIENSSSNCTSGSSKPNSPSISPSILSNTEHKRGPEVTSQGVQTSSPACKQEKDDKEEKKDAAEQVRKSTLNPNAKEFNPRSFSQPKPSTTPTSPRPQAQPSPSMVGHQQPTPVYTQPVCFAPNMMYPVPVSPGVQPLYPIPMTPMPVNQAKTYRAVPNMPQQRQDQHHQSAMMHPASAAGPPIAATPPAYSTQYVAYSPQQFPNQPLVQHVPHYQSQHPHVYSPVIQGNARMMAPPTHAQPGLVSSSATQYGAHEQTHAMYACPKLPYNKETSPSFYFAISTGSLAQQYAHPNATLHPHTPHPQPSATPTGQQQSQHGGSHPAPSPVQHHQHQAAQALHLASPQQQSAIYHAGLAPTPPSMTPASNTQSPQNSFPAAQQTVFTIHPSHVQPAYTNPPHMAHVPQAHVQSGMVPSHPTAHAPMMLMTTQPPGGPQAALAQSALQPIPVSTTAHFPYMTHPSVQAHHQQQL
row,SMILES,Potency
1,CCN1CCc2c(sc(NC(=O)c3ccc(S(=O)(=O)N4CCCC(C)C4)cc3)c2C(=O)OC)C1 (centres undefined),inactive
2,O=C(Nc1ccc(NC(=O)C2CC2)nc1)c1cnccn1,inactive
3,CN(C)Cc1csc(NC(=O)Nc2ccccc2Oc2ccccc2)n1,25.1 µM (active)
4,CNc1ccc(Br)cc(C(=O)/C=C/c2cccc(OC)c2)c1=O,28.2 µM (active)
5,Cc1c(C(=O)/C=C/N(C)C)nnn1-c1ccc(Cl)cc1C#N,inactive
6,COc1ccc([C@@H](C)NC(=O)CCc2nnc(-c3cc(C)on3)o2)cc1,inactive
7,CCCS(=O)(=O)c1nnnn1-c1cccc(OC)c1,35.5 µM (active)
8,CCOC(=O)c1cc2c(=O)n3ccccc3nc2n(Cc2ccco2)/c1=N/C(=O)c1ccc(OC)cc1OC,inactive
9,COCC(C)n1c(SCc2nc(O)c3ccccc3n2)nc2ccccc2c1=O (centres undefined),inactive
10,COc1ccc(/C=C(\C#N)c2nc3cc(C)ccc3[nH]2)cc1Oc1ccc(C(F)(F)F)cc1[N+](=O)[O-],44.7 µM (active)
11,COc1ccc2[nH]c(C(=O)N(Cc3ccccn3)Cc3ccccn3)cc2c1,inactive
12,COc1ccccc1C1C2=C(CC(C)(C)CC2=O)N(CC(=O)O)C2=C1C(=O)CC(C)(C)C2,inactive
13,COCCCn1c(=N)c(C(=O)NC2CCCC2)cc2c(=O)n3cc(C)ccc3nc21,inactive
14,Cc1cccc(N2CCN(C(=O)Cc3ccccc3[N+](=O)[O-])CC2)c1C,inactive
15,CCCCCCn1c(=O)n2n(c1=O)[C@@H]1CN(S(=O)(=O)c3ccc(C)cc3)C[C@]1(O)[C@@H](OC(=O)NC1CCCC1)C2,44.7 µM (active)
16,CN(NC(=O)COc1ccccc1)C1=NS(=O)(=O)c2ccccc21,inactive
17,NC(=O)c1sc2nnc(-c3ccccc3)c(-c3ccccc3)c2c1N,inactive
18,CC(C)(C)c1ccc(C(O)c2nc(-c3ccccc3Cl)c[nH]2)cc1 (centres undefined),39.8 µM (active)
19,O=C(CN1C(=O)CSc2ccc(C(F)(F)F)cc21)Nc1ccccc1,inactive
20,Cc1cc(/C=C(\C#N)C(=O)NCc2cccs2)c(C)[nH]1,inactive
21,Cc1ccc(N2C(=O)/C(=C\Nc3ccccc3-c3nnc(S)nc3O)c3ccccc3C2=O)c(C)c1,17.8 µM (active)
22,CN(C)CCCN1C(=O)c2cccc3c([N+](=O)[O-])ccc(c23)C1=O,inactive
23,CCCc1c(C(=O)N/N=C/c2c[nH]c3ccccc23)nnn1-c1nonc1N,inactive
24,Cc1cccc(CN2CCN(C(=O)CCl)CC2)c1,35.5 µM (active)
25,Cc1ccc2cc(C#N)c(NCc3ccccc3)nc2c1,inactive
26,C=CCNC(S)=Nc1ccc(Br)cc1F,inactive

row,SMILES,Potency
1,COc1cc2ccc(=O)oc2cc1O,inactive
2,Cc1ccccc1C(=O)OC1CCN(C)CC1,inactive
3,NC(=O)CC(NC(=O)Cc1cccc2ccccc12)c1ccc(NCCOc2ccccc2)c([N+](=O)[O-])c1 (centres undefined),17.8 µM (active)
4,S=C(Nc1ccccc1)Nc1ccc2c[nH]nc2c1,inactive
5,C=CCN(CC=C)CCOc1cccc(Oc2ccccc2)c1,inactive
6,O=C(Nc1ccc(F)cc1)c1cccnc1NCCc1ccccc1,inactive
7,COc1ccc(C2CC(c3ccccc3)=NN2C(=O)c2ccc(Cl)c([N+](=O)[O-])c2)cc1 (centres undefined),31.6 µM (active)
8,Cc1cnc(-n2ncc(C(=O)N3CCN(C(C)C)CC3)c2-c2ccco2)nc1-c1ccc(F)cc1,inactive
9,CC(=O)N(C1=C(Cl)C(=O)c2ccccc2C1=O)C1CCCCC1,inactive
10,Cc1cc2cc3c(=O)[nH]c(=O)nc-3n(CC(O)C(O)C(O)CO)c2cc1C (centres undefined),inactive
11,CC1(C(=O)NNC(=O)c2ccc(=O)oc2)CC1Br (centres undefined),inactive
12,N#C/C(=C\c1cc(Cl)cc(Cl)c1O)C(=O)NC1CCCCC1,inactive
13,CCC(=O)Nc1cc2nc(O)cc(C)c2cc1C,inactive
14,Cn1nc(NC(=O)C(F)(F)F)c2ncc(-c3ccc(Cl)cc3)nc21,inactive
15,COC(=O)C1CCN(C(=O)COC(=O)c2ccc(N3CCCC3=O)cc2)CC1,inactive
16,Cc1nc(COc2ccccc2Cl)sc1-c1ccnc(N)n1,inactive
17,CCOC(=O)c1c(C)[nH]c(C)c1C(=O)COC(=O)c1ccc(S(=O)(=O)C(F)F)cc1,inactive
18,CC(C)Cn1c(SC(C)C(=O)NCC2CCCO2)nc2ccc(Cl)cc2c1=O (centres undefined),inactive
19,CCOCCCNC(=O)c1c(N)n(-c2ccc3c(c2)OCO3)c2nc3ccccc3nc12,inactive
20,O=[N+]([O-])c1ccc(NN=C(Oc2ccccc2)c2ccc([N+](=O)[O-])cc2)cc1,inactive
21,CCN(CC)c1ccc(/C=c2\sc3nc4ccccc4n3c2=O)c(O)c1,inactive
22,COc1ccccc1NS(=O)(=O)c1cccc(NC(=O)c2[nH]c(C)c(C(C)=O)c2C)c1,inactive
23,C=CCN1C(=O)/C(=C/c2ccc(O)cc2)S/C1=N/c1nccs1,inactive
24,CCOC(=O)c1nnn(-c2ccc([N+](=O)[O-])cc2)c1C,inactive
25,N#Cc1ccc(OCC(O)CS(=O)(=O)c2ccc(F)cc2)cc1 (centres undefined),inactive
26,CCc1nnc(NC(=O)CSc2n[nH]c3c4ccccc4nc-3n2)s1,inactive

row,SMILES,Potency
1,COc1cccc(/C=N/NC(=O)c2ccc(=O)n(C)c2)c1O,inactive
2,NC(=O)c1ccc(NC(=O)COC(=O)c2c3c(nc4ccccc24)/C(=C\c2ccc4c(c2)OCO4)CCC3)cc1,inactive
3,N#Cc1nc(-c2cccc3ccccc23)oc1NCC1CCCO1 (centres undefined),inactive
4,CN1CCN(Cc2c(O)ccc3cc(-c4ccccn4)c(=O)oc23)CC1,inactive
5,Cc1cc(CNC(=O)c2cccc([N+](=O)[O-])c2C)c2ccccc2n1,inactive
6,Cc1c(O)ccc2c(CN3CCN(C/C=C/c4ccccc4)CC3)cc(=O)oc12,inactive
7,CCN(CC)c1ccc(/C=C/c2cc(-c3ccccc3)c3ccccc3n2)cc1,inactive
8,COC(=O)c1ccc(C2C(C#N)=C(N)Oc3cc(O)ccc32)cc1 (centres undefined),inactive
9,CCN(CC)C(=O)C1=C(C)N(Cc2ccc(C(C)(C)C)cc2)C(=O)C(CC(=O)NCCCCc2ccccc2)C1 (centres undefined),35.5 µM (active)
10,CCOc1ccc2nc(N3CCCN(C(=O)Nc4ccccc4C)CC3)c(C#N)cc2c1,inactive
11,CC(C)(C)OC(=O)N[C@@H](Cc1ccccc1)c1nnc(S(=O)(=O)Cc2cccc(F)c2)o1,31.6 µM (active)
12,CCCCOc1ccc(C(=O)C(CN2CCOCC2)c2ccccc2)cc1 (centres undefined),39.8 µM (active)
13,NC(=S)c1cc2ccc(O)cc2oc1=O,inactive
14,COCCn1c(=N)c(C(=O)NC(C)c2ccccc2)cc2c(=O)n3cc(C)ccc3nc21 (centres undefined),inactive
15,Cc1cccn2c(=O)c(C=O)c(N3CCCCC3)nc12,inactive
16,CCOc1ccc(-c2ccc(/C=C3/C(=N)N4C=CSC4=NC3=O)o2)c([N+](=O)[O-])c1,31.6 µM (active)
17,CCOc1ccc(-c2nc(O)c3c(-c4cccs4)csc3n2)cc1,inactive
18,CNC(=O)NC(=O)C(C)OC(=O)c1c2c(nc3ccccc13)/C(=C/c1cccs1)CC2 (centres undefined),inactive
19,CCN(CC)S(=O)(=O)c1ccc(N2CCCC2)c(NS(=O)(=O)c2cccs2)c1,inactive
20,O=C1NC(c2ccco2)Nc2sc3c(c21)CCN(Cc1ccccc1)C3 (centres undefined),inactive
21,CN1CCC(NCCC(c2ccc(F)cc2)c2ccc(Cl)cc2)CC1 (centres undefined),25.1 µM (active)
22,CO/C(O)=C1\C(C)=NC2=C(C(=O)CC(C)(C)C2)C1c1cnn(C)c1C (centres undefined),inactive
23,CC(C)c1cc(N2CCOCC2)n2ncc(-c3ccccc3)c2n1,inactive
24,O=C(NCC1CCCO1)c1nn2c(C(F)(F)F)cc(-c3cccs3)nc2c1Br (centres undefined),inactive
25,CC(NCC(O)COC1CCC(C(C)(C)C)CC1)c1ccccc1 (centres undefined),35.5 µM (active)
26,COC(=O)[C@]12CCCCC=C1N(Cc1ccc(Cl)cc1Cl)C(=O)[C@H](CC(=O)NCc1ccc(OC)c(OC)c1)C2,25.1 µM (active)

row,SMILES,Potency
1,O=C(NC(c1ccc(Cl)cc1)c1cccnc1)C1CCN(CCOc2ccc(Cl)cc2Cl)CC1 (centres undefined),39.8 µM (active)
2,O=C(COc1ccc(Cl)cc1)N(Cc1cccs1)C1CCS(=O)(=O)C1 (centres undefined),inactive
3,COc1cc(OC)nc(Nc2nc(C(N)Cc3ccc(Cl)cc3)cs2)n1 (centres undefined),35.5 µM (active)
4,Cc1ccc(-n2nnc3c(=O)n(CC(=O)N4CCOCC4)cnc32)cc1,inactive
5,O=c1oc2ccccc2cc1-c1nc2c(s1)CCCC2,inactive
6,Cc1ccccc1NC(=O)CN1C(=O)S/C(=C\c2ccc(-c3cccc(C(=O)O)c3C)o2)C1=O,inactive
7,Cc1cccc(C(=O)NCCc2nc3ccccc3n2Cc2ccc(Cl)cc2)c1,28.2 µM (active)
8,Cc1coc2c1C(=O)C(=O)c1c-2ccc2c(C)cccc12,10 µM (active)
9,C[C@@H]1CN([C@@H](C)CO)S(=O)(=O)c2ccc(C#Cc3cccc(F)c3)cc2O[C@H]1CN(C)S(=O)(=O)c1cn(C)cn1,39.8 µM (active)
10,O=C1CSC(N/N=C/c2ccncc2)=N1,inactive
11,O=C(Cn1c(SCC(=O)Nc2ccc(F)cc2)nc2ccccc21)NCc1ccccc1Cl,39.8 µM (active)
12,COC(=O)c1cc(CN2CCN(c3ccccc3)CC2)ccc1O,inactive
13,COc1ccc(/N=c2\oc3ccc(OC)cc3cc2-c2nc3ccccc3[nH]2)cc1,31.6 µM (active)
14,Cc1cccc(Cn2ncc(Cl)c(Cl)c2=O)c1,39.8 µM (active)
15,Cc1ccc(OCCCC(=O)ON=C(N)c2ccccc2C)cc1,inactive
16,CC1=CC(C)(C)Nc2ccc(OC(=O)C(C)N3C(=O)c4ccccc4C3=O)cc21 (centres undefined),39.8 µM (active)
17,O=C(O)CCCC(=O)N1CCN(c2nc(-c3ccccc3)c3ccccc3n2)CC1,inactive
18,NNC(=O)c1sc(-c2ccccc2)cc1N,inactive
19,CCN1CCSc2ccc(C(=O)NCc3ccccc3F)cc21,inactive
20,COc1ccccc1N1CCN(C(=O)C2CCN(S(=O)(=O)c3ccccc3F)CC2)CC1,inactive
21,O=C(NCc1ccccn1)c1cc2ccccn2n1,inactive
22,O=C(CCS(=O)(=O)c1ccc(F)cc1)Nc1nc(-c2ccncc2)cs1,39.8 µM (active)
23,O=C(NCc1csc(-c2cccs2)n1)c1cccc(Cl)c1,inactive
24,Cc1ccc(S(=O)(=O)N(CC(O)Cn2c3ccccc3c3ccccc32)c2cccc(C(=O)NCCO)c2)cc1 (centres undefined),35.5 µM (active)
25,COc1ccc(CC(=O)NNC2=Nc3cccc4cccc2c34)cc1,inactive
26,CC(=O)c1cn(Cc2ccccc2)c(=O)n(Cc2ccc(F)cc2)c1=O,inactive

# Reference: ChEMBL document CHEMBL1201862, “PubChem BioAssay data set” (2004)
